We go through 9 molecules from PubChem BioAssay (NCI).

Compounds without any hit were thinned out: in the full panel of roughly 79,000, 15% have a hit. Unmarked numbers belong to inactive results. The source made the active and inactive calls. Rule as the data show it: active = growth inhibition above about 70%; inactive = the rest.

The nature of experiment [1]: NCI Yeast Anticancer Drug Screen. Data for the rad50 strain (AID 155).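 Also: 0% = growth of vehicle-only cultures of the same strain.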 As to conditions: S. cerevisiae rad50 strain growth inhibition, stronger effect = higher value. The procedure, abridged: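 Yeast carrying a defined DNA repair defect were exposed to test compounds, and growth was compared with vehicle-treated controls to give percent inhibition.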
Experiment [2] in a line: NCI Yeast Anticancer Drug Screen. Data for the mec2-1 strain (AID 157). The settings on record: S. cerevisiae mec2-1 strain, stronger effect = higher value. A digest of the protocol: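 Mutant yeast (mec2-1) grown with compound; growth inhibition relative to vehicle control reported.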
Experiment [3] in a line: NCI Yeast Anticancer Drug Screen. Data for the sgs1 mgt1 strain (AID 161).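 Also: 0% = growth of cultures given vehicle only.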 The settings on record: S. cerevisiae sgs1 mgt1 strain, stronger effect = higher value. A digest of the protocol: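 Compounds are added to genetically altered yeast, and growth is compared with cultures given vehicle alone to give percent inhibition.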
Experiment [4] is described as follows: NCI Yeast Anticancer Drug Screen. Data for the cln2 rad14 strain (AID 165).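 Also: 0% = growth equal to vehicle treated cultures.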 As to conditions: S. cerevisiae cln2 rad14 strain, stronger effect = higher value. A digest of the protocol:
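Readout is yeast growth inhibition versus vehicle-treated controls, using a strain with cln2 and rad14 alterations exposed to compound.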

The nature of experiment [5]: NCI Yeast Anticancer Drug Screen. Data for the bub3 strain (AID 167). As to conditions: S. cerevisiae bub3 mutant strain, stronger effect = higher value. A digest of the protocol: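 Compounds were applied to a genetically altered yeast strain carrying a cell-cycle control defect. Growth inhibition was scored against vehicle-treated controls.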
A short description of experiment [6]: NCI Yeast Anticancer Drug Screen. Data for the mlh1 rad18 strain (AID 175). The settings on record: S. cerevisiae mlh1 rad18 strain growth inhibition, stronger effect = higher value. The procedure, abridged:
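Genetically defined yeast (DNA repair-deficient) exposed to compounds; growth inhibition determined relative to vehicle.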

Where [7] appears, read: at 5.0 µM (retest, dose inferred, filed as 0.5).
Setting [8] is: at 50.0 µM (retest, dose inferred, filed as 5.0).

In the case of `O=[N+]([O-])c1ccc([N+](=O)[O-])c2ccccc12`, the growth inhibition in experiment [1] (setting [7]) was 37%; in experiment [1] (setting [8]) it was 99% (active); in experiment [1] (at 50.0 µM), 86.5% (active); in experiment [2] (setting [7]), 47%; in experiment [2] (setting [8]), 99% (active); in experiment [2] (at 50.0 µM), 61.7%. For the same molecule, the growth inhibition in experiment [3] (setting [7]) was 61%; in experiment [3] (setting [8]) it was 97% (active); in experiment [3] (at 50.0 µM), 91.1% (active); in experiment [4] (setting [7]), 82% (active); in experiment [4] (setting [8]), 97% (active); in experiment [4] (at 50.0 µM), 67.9%. In addition, the growth inhibition in experiment [5] (setting [7]) is 45%; in experiment [5] (setting [8]), 95% (active); in experiment [5] (at 50.0 µM), 85.7% (active); in experiment [6] (setting [7]), 31%; in experiment [6] (setting [8]), 99% (active); in experiment [6] (at 50.0 µM), 22.8%.
Consider `N#CS.[Ag]`, for which the growth inhibition was 11% in experiment [1] (setting [7]); 97% (active) in experiment [1] (setting [8]); 60.8% in experiment [1] (at 50.0 µM); 10% in experiment [2] (setting [7]); 98% (active) in experiment [2] (setting [8]); 91.7% (active) in experiment [2] (at 50.0 µM). Besides, the growth inhibition in experiment [3] (setting [7]) was 15%; in experiment [3] (setting [8]), 98% (active); in experiment [3] (at 50.0 µM), 75.2% (active); in experiment [4] (setting [7]), 27%; in experiment [4] (setting [8]) it was 98% (active); in experiment [4] (at 50.0 µM) it was 32.7%. For the same molecule, the growth inhibition in experiment [5] (setting [7]) is 25%; in experiment [5] (setting [8]), 98% (active); in experiment [5] (at 50.0 µM), 89.5% (active); in experiment [6] (setting [7]), -1%; in experiment [6] (setting [8]), 97% (active); in experiment [6] (at 50.0 µM), 89% (active).
Consider `CC1=CC(=C2C=CC(=[N+](C)C)C=C2)C=C(C)S1`, for which the growth inhibition in experiment [1] (setting [7]) was 21%; in experiment [1] (setting [8]) it was 72% (active); in experiment [1] (at 50.0 µM), 55.6%; in experiment [2] (setting [7]), 10%; in experiment [2] (setting [8]), 91% (active); in experiment [2] (at 50.0 µM), 71.6% (active). Further, the growth inhibition in experiment [3] (setting [7]) is 9%; in experiment [3] (setting [8]) it was 94% (active); in experiment [3] (at 50.0 µM), 87.3% (active); in experiment [4] (setting [7]), 7%; in experiment [4] (setting [8]) it was 82% (active); in experiment [4] (at 50.0 µM), 77.7% (active). The growth inhibition in experiment [5] (setting [7]) was -2%; in experiment [5] (setting [8]), 96% (active); in experiment [5] (at 50.0 µM), 87.7% (active); in experiment [6] (setting [7]), 11%; in experiment [6] (setting [8]), 90% (active); in experiment [6] (at 50.0 µM) it was 87% (active).
On to `C[C@]12Cc3cn4ncnc4nc3CC1CC[C@@H]1[C@@H]2CC[C@]2(C)C(O)CC[C@@H]12` (some centres not stated), for which the growth inhibition is 21% in experiment [1] (setting [7]); 97% (active) in experiment [1] (setting [8]); 97.5% (active) in experiment [1] (at 50.0 µM); 24% in experiment [2] (setting [7]); 99% (active) in experiment [2] (setting [8]); 95% (active) in experiment [2] (at 50.0 µM). Besides, the growth inhibition in experiment [3] (setting [7]) is 60%; in experiment [3] (setting [8]), 99% (active); in experiment [3] (at 50.0 µM), 98% (active); in experiment [4] (setting [7]) it was 25%; in experiment [4] (setting [8]), 91% (active); in experiment [4] (at 50.0 µM) it was 78.7% (active). Besides, the growth inhibition in experiment [5] (setting [7]) is 24%; in experiment [5] (setting [8]) it was 97% (active); in experiment [5] (at 50.0 µM) it was 97% (active); in experiment [6] (setting [7]), 48%; in experiment [6] (setting [8]) it was 98% (active); in experiment [6] (at 50.0 µM) it was 98.6% (active).
Consider `O=c1[nH]c2ccccc2n1C1CCN(CCCC(c2ccc(F)cc2)c2ccc(F)cc2)CC1`, for which the growth inhibition in experiment [1] (setting [7]) was -10%; in experiment [1] (setting [8]), 34%; in experiment [1] (at 50.0 µM), -14.8%; in experiment [2] (setting [7]) it was 12%; in experiment [2] (setting [8]), 11%; in experiment [2] (at 50.0 µM) it was -11.4%. For the same molecule, the growth inhibition in experiment [3] (setting [7]) is 4%; in experiment [3] (setting [8]), 83% (active); in experiment [3] (at 50.0 µM), 48.7%; in experiment [4] (setting [7]), -7%; in experiment [4] (setting [8]), -4%; in experiment [4] (at 50.0 µM) it was -24%. For the same molecule, the growth inhibition in experiment [5] (setting [7]) is -2%; in experiment [5] (setting [8]), 10%; in experiment [5] (at 50.0 µM), 72.9% (active); in experiment [6] (setting [7]) it was 14%; in experiment [6] (setting [8]), 92% (active); in experiment [6] (at 50.0 µM) it was 63.8%.
With `O=C(CBr)Nc1ccccc1`, the growth inhibition in experiment [1] (setting [7]) is 40%; in experiment [1] (setting [8]) it was 99% (active); in experiment [1] (at 50.0 µM), 97% (active); in experiment [2] (setting [7]), 22%; in experiment [2] (setting [8]), 99% (active); in experiment [2] (at 50.0 µM) it was 98.9% (active). Further, the growth inhibition in experiment [3] (setting [7]) was 36%; in experiment [3] (setting [8]), 99% (active); in experiment [3] (at 50.0 µM), 98.4% (active); in experiment [4] (setting [7]), 25%; in experiment [4] (setting [8]), 99% (active); in experiment [4] (at 50.0 µM) it was 97.3% (active). Besides, the growth inhibition in experiment [5] (setting [7]) was 74% (active); in experiment [5] (setting [8]), 99% (active); in experiment [5] (at 50.0 µM) it was 97.1% (active); in experiment [6] (setting [7]) it was 48%; in experiment [6] (setting [8]) it was 100% (active); in experiment [6] (at 50.0 µM), 97.8% (active).
As to `C/C(=N\NC(N)=O)C(CN1CCCCC1)C(c1ccccc1)c1c(O)c2ccccc2oc1=O` (configuration not stated), the growth inhibition was 14% in experiment [1] (setting [7]); 14% in experiment [1] (setting [8]); 82.7% (active) in experiment [1] (at 50.0 µM); 15% in experiment [2] (setting [7]); 15% in experiment [2] (setting [8]); 83% (active) in experiment [2] (at 50.0 µM). The growth inhibition is 6% in experiment [3] (setting [7]); 6% in experiment [3] (setting [8]); 87.6% (active) in experiment [3] (at 50.0 µM); 0% in experiment [4] (setting [7]); 0% in experiment [4] (setting [8]); 72.8% (active) in experiment [4] (at 50.0 µM). Besides, the growth inhibition is 17% in experiment [5] (setting [7]); 17% in experiment [5] (setting [8]); 79% (active) in experiment [5] (at 50.0 µM); 17% in experiment [6] (setting [7]); 17% in experiment [6] (setting [8]); 81.5% (active) in experiment [6] (at 50.0 µM).
As to `CCC1(O)C(=O)OCc2c1cc1n(c2=O)Cc2cc3cc(C)ccc3nc2-1` (configuration not stated), the growth inhibition in experiment [1] (setting [7]) is 94% (active); in experiment [1] (setting [8]), 83% (active); in experiment [1] (at 50.0 µM), 82.2% (active); in experiment [2] (setting [7]), 36%; in experiment [2] (setting [8]), 64%; in experiment [2] (at 50.0 µM), 83.9% (active). Besides, the growth inhibition in experiment [3] (setting [7]) is 31%; in experiment [3] (setting [8]) it was -19%; in experiment [3] (at 50.0 µM), 47.1%; in experiment [4] (setting [7]), 17%; in experiment [4] (setting [8]) it was -4%; in experiment [4] (at 50.0 µM) it was 18.9%. In addition, the growth inhibition in experiment [5] (setting [7]) is -1%; in experiment [5] (setting [8]), -25%; in experiment [5] (at 50.0 µM), 18.8%; in experiment [6] (setting [7]), 36%; in experiment [6] (setting [8]) it was 61%; in experiment [6] (at 50.0 µM), 64.7%.
As to `COc1ccc(C[C@H]2NC[C@H](O)[C@H]2OC(C)=O)cc1`, the growth inhibition in experiment [1] (setting [7]) was 34%; in experiment [1] (setting [8]), 99% (active); in experiment [1] (at 50.0 µM), 92.5% (active); in experiment [2] (setting [7]), 29%; in experiment [2] (setting [8]), 99% (active); in experiment [2] (at 50.0 µM), 93.8% (active). Further, the growth inhibition in experiment [3] (setting [7]) is 27%; in experiment [3] (setting [8]) it was 99% (active); in experiment [3] (at 50.0 µM) it was 92.3% (active); in experiment [4] (setting [7]), 43%; in experiment [4] (setting [8]), 99% (active); in experiment [4] (at 50.0 µM), 89.9% (active). Further, the growth inhibition in experiment [5] (setting [7]) is 27%; in experiment [5] (setting [8]), 99% (active); in experiment [5] (at 50.0 µM), 92.2% (active); in experiment [6] (setting [7]) it was 51%; in experiment [6] (setting [8]) it was 98% (active); in experiment [6] (at 50.0 µM), 91% (active).
